Test results taken from PubChem BioAssay (NCI).
About 79,000 compounds went through this panel and 15% of them were active in at least one assay; those are over-represented in the sample as a whole. Calls of active or inactive are those of the source. Rule as the data show it: active = growth inhibition above about 70%; inactive = the rest.

Experiments:
[1] = NCI Yeast Anticancer Drug Screen. Data for the rad52 strain (AID 147);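 also: 0% = growth of vehicle-treated control cultures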; details: S. cerevisiae rad52 mutant growth inhibition, active compounds read high
Summary of the method: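 DNA repair-defective yeast; compound exposure; growth scored against vehicle controls.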

[2] = NCI Yeast Anticancer Drug Screen. Data for the wt1 strain (AID 149);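 also: 0% = growth of vehicle-treated wt1 cultures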; details: S. cerevisiae wt1 strain (SPY 50644) growth inhibition, active compounds read high
Summary of the method: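 The wt1 strain was treated with compounds, and growth was compared with vehicle-treated cultures to give inhibition.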

[3] = NCI Yeast Anticancer Drug Screen. Data for the rad50EPP+ strain (AID 151);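 also: 0% = growth of vehicle-treated control cultures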; details: S. cerevisiae rad50 mutant strain, active compounds read high
Summary of the method: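 rad50EPP+ yeast treated with test compounds. Readout: growth vs vehicle control.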

[4] = NCI Yeast Anticancer Drug Screen. Data for the mgt1 strain (AID 153); details: S. cerevisiae mgt1 mutant growth inhibition, active compounds read high
Summary of the method: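 Growth inhibition relative to vehicle controls was scored for the mgt1 yeast strain after compound exposure.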

[5] = NCI Yeast Anticancer Drug Screen. Data for the rad50 strain (AID 155);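 also: 0% = growth of vehicle-only cultures of the same strain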; details: S. cerevisiae rad50 strain growth inhibition, active compounds read high
Summary of the method: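 Cells are treated with compound, grown, and their growth is then scored against vehicle-only cultures of the same repair-deficient yeast strain.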

[6] = NCI Yeast Anticancer Drug Screen. Data for the mec2-1 strain (AID 157); details: S. cerevisiae mec2-1 strain, active compounds read high
Summary of the method: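 Growth inhibition is read against vehicle-treated controls after compound exposure of the mec2-1 yeast strain, which is defective in DNA damage repair or cell cycle control.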

[7] = NCI Yeast Anticancer Drug Screen. Data for the sgs1 mgt1 strain (AID 161);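 also: 0% = growth of cultures given vehicle only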; details: S. cerevisiae sgs1 mgt1 strain, active compounds read high
Summary of the method: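 Compounds are added to genetically altered yeast, and growth is compared with cultures given vehicle alone to give percent inhibition.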

[8] = NCI Yeast Anticancer Drug Screen. Data for the CLN2oe strain (AID 163);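 also: 0% = growth of vehicle-only control cultures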; details: S. cerevisiae CLN2oe strain, active compounds read high
Summary of the method: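 Compound-treated yeast; growth vs vehicle ctrl = % inhibition. Genetically altered strain (cell-cycle control).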

[9] = NCI Yeast Anticancer Drug Screen. Data for the cln2 rad14 strain (AID 165);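 also: 0% = growth equal to vehicle treated cultures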; details: S. cerevisiae cln2 rad14 strain, active compounds read high
Summary of the method: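 Growth inhibition, relative to vehicle-treated controls, is the read-out. The test organism is a yeast strain with defined genetic alterations, cln2 rad14.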

[10] = NCI Yeast Anticancer Drug Screen. Data for the bub3 strain (AID 167); details: S. cerevisiae bub3 mutant strain, active compounds read high
Summary of the method: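 Part of a panel of yeast mutants defective in DNA damage repair or cell cycle regulation. Each strain is grown with compound, and inhibition is calculated relative to solvent-treated cultures.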

[11] = NCI Yeast Anticancer Drug Screen. Data for the wt2 strain (AID 169);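 also: 0% = growth of vehicle-treated yeast cultures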; details: S. cerevisiae wt2 strain growth inhibition, active compounds read high
Summary of the method: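 Compound exposure of yeast; growth compared with vehicle controls; inhibition reported.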

[12] = NCI Yeast Anticancer Drug Screen. Data for the mlh1 strain (AID 171);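 also: 0% = growth of vehicle-treated control cultures of the same strain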; details: S. cerevisiae mlh1 strain growth inhibition, active compounds read high
Summary of the method: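 Compounds are applied to a genetically altered yeast strain, and its growth is compared with that of vehicle-treated cultures to give percent inhibition.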

[13] = NCI Yeast Anticancer Drug Screen. Data for the sgs1 strain (AID 173);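 also: 0% = growth of vehicle-only control cultures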; details: S. cerevisiae sgs1 mutant, active compounds read high
Summary of the method: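 Compounds applied to genetically altered yeast; growth compared with vehicle-treated cultures to give % inhibition.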

[14] = NCI Yeast Anticancer Drug Screen. Data for the mlh1 rad18 strain (AID 175); details: S. cerevisiae mlh1 rad18 strain growth inhibition, active compounds read high
Summary of the method: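 Cells of a genetically altered yeast strain, deficient in DNA damage repair, were treated with compound. Their growth was then compared with that of vehicle-treated cultures to give inhibition.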

[15] = NCI Yeast Anticancer Drug Screen. Data for the rad18 strain (AID 177); details: S. cerevisiae rad18 mutant growth inhibition, active compounds read high
Summary of the method: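 Compounds are applied to a repair-deficient yeast strain, and growth is compared with that of vehicle-treated cultures to give percent inhibition.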

[16] = at 5.0 µM (retest, dose inferred, filed as 0.5)
[17] = at 50.0 µM (retest, dose inferred, filed as 5.0)

Measured: growth inhibition

Cc1ccc(Nc2n[nH]c(=S)s2)c(C)c1
active: [1]; at 100.0 µM 89% | [2]; at 100.0 µM 90% | [4]; at 100.0 µM 85% | [5]; at 100.0 µM 90% | [6]; at 100.0 µM 83% | [7]; at 50.0 µM 70.5% | [8]; at 100.0 µM 76% | [10]; [17] 71% | [10]; at 100.0 µM 84% | [11]; at 100.0 µM 91% | [12]; at 100.0 µM 89% | [13]; at 100.0 µM 93% | [15]; at 100.0 µM 93%
inactive: [1]; at 1.2 µM -42% | [1]; at 3.7 µM -28% | [1]; at 11.0 µM -33% | [1]; at 33.0 µM 2% | [2]; at 1.2 µM -16% | [2]; at 3.7 µM -3% | [2]; at 11.0 µM -10% | [2]; at 33.0 µM 18% | [3]; at 1.2 µM -45% | [3]; at 3.7 µM -33% | [3]; at 11.0 µM 23% | [3]; at 33.0 µM 56% | [3]; at 100.0 µM 51% | [4]; at 1.2 µM -52% | [4]; at 3.7 µM -56% | [4]; at 11.0 µM -21% | [4]; at 33.0 µM 58% | [5]; at 1.2 µM -11% | [5]; at 3.7 µM -15% | [5]; [16] 21% | [5]; at 11.0 µM 0% | [5]; at 33.0 µM 15% | [5]; [17] 18% | [5]; at 50.0 µM 56.3% | [6]; at 1.2 µM -44% | [6]; at 3.7 µM -45% | [6]; [16] -11% | [6]; at 11.0 µM -18% | [6]; at 33.0 µM -3% | [6]; [17] 8% | [6]; at 50.0 µM 14.8% | [7]; [16] -6% | [7]; [17] 44% | [8]; at 1.2 µM 4% | [8]; at 3.7 µM 0% | [8]; at 11.0 µM -10% | [8]; at 33.0 µM 13% | [9]; [16] 24% | [9]; [17] 49% | [9]; at 50.0 µM 48.1% | [10]; at 1.2 µM 3% | [10]; at 3.7 µM 10% | [10]; [16] 3% | [10]; at 11.0 µM 30% | [10]; at 33.0 µM 17% | [10]; at 50.0 µM 52.5% | [11]; at 1.2 µM -38% | [11]; at 3.7 µM -34% | [11]; at 11.0 µM -10% | [11]; at 33.0 µM 62% | [12]; at 1.2 µM -9% | [12]; at 3.7 µM 6% | [12]; at 11.0 µM 19% | [12]; at 33.0 µM 64% | [13]; at 1.2 µM -29% | [13]; at 3.7 µM -28% | [13]; at 11.0 µM 9% | [13]; at 33.0 µM 51% | [14]; [16] 1% | [14]; [17] 19% | [14]; at 50.0 µM 24.4% | [15]; at 1.2 µM -27% | [15]; at 3.7 µM -25% | [15]; at 11.0 µM -13% | [15]; at 33.0 µM 39%

CC1(C)OC(=O)C(=Cc2ccc([N+](=O)[O-])s2)C(=O)O1
inactive: [1]; at 1.2 µM -17% | [1]; at 3.7 µM -35% | [1]; at 11.0 µM -31% | [1]; at 33.0 µM -14% | [2]; at 1.2 µM -28% | [2]; at 3.7 µM -33% | [2]; at 11.0 µM -14% | [2]; at 33.0 µM 32% | [2]; at 100.0 µM 35% | [3]; at 1.2 µM -17% | [3]; at 3.7 µM -20% | [3]; at 11.0 µM -2% | [4]; at 1.2 µM -8% | [4]; at 3.7 µM 15% | [4]; at 11.0 µM 26% | [4]; at 100.0 µM 50% | [5]; at 1.2 µM -9% | [5]; at 3.7 µM -7% | [5]; [16] 28% | [5]; at 11.0 µM -13% | [5]; at 33.0 µM -6% | [5]; at 50.0 µM 68.6% | [6]; at 1.2 µM -28% | [6]; at 3.7 µM -5% | [6]; [16] 23% | [6]; at 11.0 µM -23% | [6]; at 33.0 µM 12% | [7]; [16] 56% | [8]; at 1.2 µM 14% | [8]; at 3.7 µM 26% | [8]; at 11.0 µM 29% | [8]; at 33.0 µM 63% | [9]; [16] 47% | [9]; at 50.0 µM 30.8% | [10]; at 1.2 µM -18% | [10]; at 3.7 µM -13% | [10]; [16] 48% | [10]; at 11.0 µM -8% | [10]; at 33.0 µM 60% | [10]; at 100.0 µM 5% | [11]; at 1.2 µM 0% | [11]; at 3.7 µM -9% | [11]; at 11.0 µM -7% | [11]; at 33.0 µM 62% | [12]; at 1.2 µM -28% | [12]; at 3.7 µM -24% | [12]; at 11.0 µM -33% | [12]; at 33.0 µM 38% | [13]; at 1.2 µM -31% | [13]; at 3.7 µM -25% | [13]; at 11.0 µM -15% | [13]; at 33.0 µM 48% | [14]; [16] 10% | [14]; [17] 51% | [15]; at 1.2 µM 10% | [15]; at 3.7 µM 21% | [15]; at 11.0 µM 32% | [15]; at 100.0 µM 69%
active: [1]; at 100.0 µM 98% | [3]; at 33.0 µM 86% | [3]; at 100.0 µM 88% | [4]; at 33.0 µM 95% | [5]; [17] 89% | [5]; at 100.0 µM 98% | [6]; [17] 99% | [6]; at 50.0 µM 89.3% | [6]; at 100.0 µM 70% | [7]; [17] 100% | [7]; at 50.0 µM 90% | [8]; at 100.0 µM 97% | [9]; [17] 81% | [10]; [17] 100% | [10]; at 50.0 µM 85% | [11]; at 100.0 µM 71% | [12]; at 100.0 µM 71% | [13]; at 100.0 µM 98% | [14]; at 50.0 µM 92.3% | [15]; at 33.0 µM 85%

O=C(CCCN1CCC(Nc2ccc(F)cc2)(c2nnnn2C2CCCCC2)CC1)c1ccc(F)cc1
active: [1]; at 100.0 µM 98% | [2]; at 100.0 µM 89% | [4]; at 100.0 µM 98% | [5]; at 100.0 µM 97%
inactive: [1]; at 1.2 µM 14% | [1]; at 3.7 µM 2% | [1]; at 11.0 µM 19% | [1]; at 33.0 µM 24% | [2]; at 1.2 µM -81% | [2]; at 3.7 µM -5% | [2]; at 11.0 µM -11% | [2]; at 33.0 µM -11% | [3]; at 1.2 µM 0% | [3]; at 3.7 µM 0% | [3]; at 11.0 µM 1% | [3]; at 33.0 µM 4% | [3]; at 100.0 µM 25% | [4]; at 1.2 µM -2% | [4]; at 3.7 µM -3% | [4]; at 11.0 µM -6% | [4]; at 33.0 µM 2% | [5]; at 1.2 µM -5% | [5]; at 3.7 µM -7% | [5]; [16] 1% | [5]; at 11.0 µM -9% | [5]; at 33.0 µM -5% | [5]; [17] 37% | [5]; at 50.0 µM 11.7% | [6]; at 1.2 µM -7% | [6]; at 3.7 µM -8%
